Measured values reported in PubChem BioAssay AID434939 (The Scripps Research Institute Molecular Screening Center, 2010).
About 2,000 (87%) of roughly 2,300 compounds were called active. No stated cut-off is given here; in the data, active means activation above about 11%; inactive means the rest. So high a share suggests a set chosen from earlier hits. These entries were drawn from the full list.

Each molecule was assayed against Nuclear receptor subfamily 1 group I member 2 (Homo sapiens) (UniProt O75469) (assay: activation of PXR luciferase reporter – cell-based, luciferase luminescence, counter-screen for AHR activator project (AID 434939;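 further: human hepatoma DPX-2 cells expressing full-length human PXR; 0% = DMSO and 100% = reference agonist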)). Settings: at 11.6 µM, hits give high values.
Sequence of Nuclear receptor subfamily 1 group I member 2 (Homo sapiens) (O75469 whole entry, looked up): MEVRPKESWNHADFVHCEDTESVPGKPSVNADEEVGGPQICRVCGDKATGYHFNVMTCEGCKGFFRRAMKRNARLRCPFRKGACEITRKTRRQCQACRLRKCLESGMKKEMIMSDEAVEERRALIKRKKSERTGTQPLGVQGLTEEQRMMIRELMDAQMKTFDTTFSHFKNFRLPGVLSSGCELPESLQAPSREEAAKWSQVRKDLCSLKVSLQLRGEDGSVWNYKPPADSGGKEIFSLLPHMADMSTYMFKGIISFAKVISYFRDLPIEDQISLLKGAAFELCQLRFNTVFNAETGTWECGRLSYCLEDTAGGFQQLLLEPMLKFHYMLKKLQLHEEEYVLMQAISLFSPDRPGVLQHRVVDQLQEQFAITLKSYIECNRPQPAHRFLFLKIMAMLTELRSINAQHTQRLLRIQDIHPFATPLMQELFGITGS
For `COc1ccc(OC)c(-c2csc(-c3cccs3)n2)c1`, the activation was 21.7% (active). `COc1ccc(Nc2nnc(C)c3ccccc23)cc1` was tested, and the activation was 73.7% (active). In the case of `O=C(NC1CC1)C1=C[C@H](c2c[nH]c3ccccc23)C[C@H](OCc2ccc(CO)cc2)O1`, the activation is reported as 22.2% (active). In the case of `Cc1noc(C)c1/C=N/Nc1ccc2ccccc2n1`, the activation is reported as 25.9% (active). With `Cn1c(SCC(=O)c2ccccc2)ncc(C(=O)Nc2ccc(F)cc2)c1=O` the activation was 13.1% (active). For `Cc1cccc(NC(=O)Nc2ccc3c(c2)OCO3)n1`, the activation was 46.3% (active). `O=C(NCCCn1ccnc1)c1cc(-c2ccccc2)on1` was tested, and the activation was 41.3% (active). In the case of `CCOc1ccccc1NC(=O)c1cccnc1`, the activation is reported as 24.9% (active). For `C/C(=N\NC(=O)CNc1cccc2ccccc12)c1ccc(Br)s1`, the activation was 13.8% (active). `Cc1cccc(Nc2nc(-c3ccccc3)cs2)n1` was tested, and the activation was 25.5% (active). With `O=C(CSc1ccccn1)Nc1nc2c(ccc3ccccc32)s1` the activation was 21.9% (active). In the case of `O=C(Nc1ccc(C(F)(F)F)cc1)c1cccc(-n2cnnn2)c1`, the activation is reported as 16.3% (active). With `CCC(C)NCC(=O)Nc1ccc([N+](=O)[O-])cc1C(=O)Nc1ccccc1F` (stereo unspecified) the activation was 40.5% (active). For `Cc1nn(Cc2ccc(Cl)cc2)c(Cl)c1/C=N/NC(=O)c1cccnc1`, the activation was 39.9% (active). `COc1ccc(Nc2nc(-c3ccccc3)cs2)cc1` was tested, and the activation was 12.8% (active). `O=C(CC1Nc2ccccc2NC1=O)Nc1ccccc1` (stereo unspecified) was tested, and the activation was 26.3% (active). In the case of `Brc1ccc(-c2noc(-c3ccccc3)n2)o1`, the activation is reported as 20.2% (active). With `c1cnc(N2CCN(c3ccc4ccccc4n3)CC2)nc1` the activation was 36.7% (active). For `COc1ccccc1NC(=O)C1=C(C)NC2=C(C(=O)CCC2)C1c1ccc(C)o1` (stereo unspecified), the activation was 111% (active). `NNc1nc2c(Cl)cccc2s1` was tested, and the activation was 8.29% (inactive). In the case of `CC(C)n1cnc2c(Nc3cccc(Cl)c3)nc(N(CCO)CCCO)nc21`, the activation is reported as 255% (active). For `Cc1ccc(Cl)cc1NC(=O)C1CCCN(c2cnccn2)C1` (stereo unspecified), the activation was 41.2% (active). With `N#C/C(=C(/O)COc1cccc2ccccc12)c1nc2ccccc2[nH]1` the activation was 29.3% (active). For `COc1ccccc1Nc1ncnc2c1oc1ccccc12`, the activation was 21.1% (active). In the case of `CNC(=O)c1ccc2nc(NC(C)=O)sc2c1`, the activation is reported as 9.52% (inactive). In the case of `CCN(CC)C(=O)Oc1ccc(Br)cc1C(=O)Nc1ccc(F)c(Cl)c1`, the activation is reported as 176% (active). `O=C(Nc1ccc(OC(F)(F)F)cc1)c1ccc2c(c1)no[n+]2[O-]` was tested, and the activation was 0.82% (inactive). `CC(C(=O)N=Nc1c(O)n(C)c2ccc(Br)cc12)n1cnc2ccccc2c1=O` (stereo unspecified) was tested, and the activation was 60% (active). In the case of `Cc1cc(O)c(C(=O)/C=C/c2c(F)c(F)c(F)c(F)c2F)c(=O)o1`, the activation is reported as 23.8% (active). For `COc1ccc2nc(Nc3nc(-c4ccncc4)cs3)sc2c1`, the activation was 38.6% (active). `S=c1[nH]nc(-c2cc(-c3ccsc3)n[nH]2)n1-c1ccccc1` was tested, and the activation was 13.7% (active). `CCn1c2ccccc2c2cc(NC(=O)C/C(C)=N/NC(=O)c3ccccc3N)ccc21` was tested, and the activation was 45.7% (active). `CCSc1ccccc1C(=O)Nc1ccc2c(c1)OCO2` was tested, and the activation was 143% (active). For `CCn1ccnc1CN(C)Cc1nc(-c2ccc3c(c2)OCO3)no1`, the activation was 37.5% (active). `Cc1cccc(NC(=O)c2ccc3ccccc3n2)n1` was tested, and the activation was 20.3% (active). For `O=C(Cn1c(NCCO)nc2ccccc21)c1ccc(Cl)cc1Cl`, the activation was 31.4% (active). `O=C(CSc1cccc2cccnc12)N/N=C/c1cccnc1` was tested, and the activation was 10.2% (active). In the case of `Nc1[nH][nH]c(=O)c1N=Nc1ccc2c(c1)OCO2`, the activation is reported as 11.2% (active). `C=CCNC(=O)CSc1nc2sc(C)c(C)c2c(=O)[nH]1` was tested, and the activation was 16.4% (active). With `CCCCC(=O)Nc1ccc(C(=O)Nc2cc(C(F)(F)F)ccc2Cl)cc1` the activation was 15.4% (active). `O=C(Nc1cccc(Br)c1)c1ccc2snnc2c1` was tested, and the activation was 22.9% (active). For `CN(C)c1nc(Nc2ccc(Cl)c(Cl)c2)nc(N(C)C)n1`, the activation was 23.1% (active). In the case of `COc1ccc(C(=O)Nc2ccccc2C(=O)N/N=C/c2ccccc2OC)cc1`, the activation is reported as 28% (active). With `CCOC(=O)c1nc(-c2ccc3c(c2)OCO3)[nH]c1C` the activation was 34.2% (active). With `Cn1nc(-c2ccc(Cl)cc2)c2cc(C(=O)NCc3ccco3)sc21` the activation was 26.7% (active). For `Cc1c(C(=O)NCC(c2ccco2)N2CCCC2)oc2ccc(Cl)cc12` (stereo unspecified), the activation was 56.2% (active). `Cc1csc(NC(=S)Nc2cccc(Cl)c2)n1` was tested, and the activation was 21.6% (active). For `C=CCOc1c(Br)cc(/C=N\n2nnnc2N)cc1OC`, the activation was 78.1% (active). In the case of `COc1cc(NC(=O)c2ccc(-c3csc(C)n3)cc2)c(OC)cc1Cl`, the activation is reported as 20.9% (active). For `COc1cccc(OC)c1C(=O)Nc1ccc(N2CCCCC2)cc1`, the activation was 53.1% (active). In the case of `Brc1ccc(C2=CC(c3ccco3)n3ncnc3N2)cc1` (stereo unspecified), the activation is reported as 15% (active). For `CCc1nc(Nc2ccc3nccnc3c2)c2oc3ccccc3c2n1`, the activation was 45% (active). `CN(C)S(=O)(=O)Oc1ccccc1C(=O)Nc1ccccc1Cl` was tested, and the activation was 82.8% (active). With `O=C(Nc1ccc(-c2csc(Nc3cccc(C(F)(F)F)c3)n2)cc1)c1cccc(C(F)(F)F)c1` the activation was 5.47% (inactive). For `COCCNc1nc(-c2ccccc2)nc2c1oc1ccccc12`, the activation was 28.9% (active). For `Cc1nn(-c2ccccc2)c2[nH]c(C(F)(F)F)cc(=O)c12`, the activation was 25.8% (active). `CC(C)C(=O)Nc1c(C(=O)c2ccc(F)cc2)oc2ccccc12` was tested, and the activation was 25.4% (active). `C/C(CC1CC(C)(C)OC1=O)=N/Nc1nc(-c2ccccc2)cs1` (stereo unspecified) was tested, and the activation was 189% (active). With `O=C(Nn1c(-c2ccc(Cl)cc2)nc2ccccc2c1=O)c1cccnc1Cl` the activation was 14.3% (active). With `CC1Cc2ccccc2N1C(=O)CSc1nnc(C2CC2)n1C` (stereo unspecified) the activation was 80.9% (active). With `Cn1cc(Cl)c(C(=O)NNC(=S)Nc2cccc(Cl)c2)n1` the activation was 22.8% (active). For `Cn1c(C(=O)NCCc2ccsc2)cc2c(=O)n(C)c3ccccc3c21`, the activation was 75.7% (active). With `CCn1c(NC(=O)c2nn(C)cc2Br)nc2ccccc21` the activation was 22.6% (active). With `Brc1ccc(C2CC(c3ccccc3)=Nc3ccccc3N2)cc1` (stereo unspecified) the activation was 39.7% (active). With `C/C(=N/NC(=S)Nc1ccccc1)c1ccc2c(c1)OCO2` the activation was 76.5% (active). In the case of `COc1ccc(C2NC(=O)c3ccccc3N2)cc1` (stereo unspecified), the activation is reported as 6.29% (inactive).
